Test results reported in PubChem BioAssay (NCI).
Compounds without any hit were thinned out: in the full panel of roughly 83,000, 20% have a hit.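 Activity criterion: percent growth below 10, measured after cells in 96-well plates were exposed to a single compound concentration for 48 hours.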 Unmarked numbers belong to inactive results. The source made the active and inactive calls.

What follows are compounds tested on SNB-19 CNS (assay: NCI-60 one-dose screen, 48 h (100 = growth as untreated, 0 = no growth, -100 = all killed)). Conditions: 10 µM.
For `O=C(/C=C/c1ccc(Br)cc1)c1nc2ccccc2n1Cc1ccc(Br)cc1`, the growth was -66.9% (active). Compound `COC(=O)CCn1c(-c2ccc(-n3cc(-c4ccc(O[C@H]5O[C@@H]6OC7(C)CC[C@H]8[C@H](C)CC[C@@H]([C@H]5C)[C@@]68OO7)cc4)nn3)cc2)nc2ccccc21` has a growth of 24.5%. `CC1=C(C=O)C2=C(C)C3(CC3)[C@@](C)(O)C(=O)C2=C1` gave a growth of 54.5%. For `N#C[Se]CC(=O)Nc1cccc(C(F)(F)F)c1`, the growth was -88.1% (active). With `CCC[Se]C(=O)c1ccc(C(=O)[Se]CCC)s1` the growth was -86.5% (active). With `C[C@H]1[C@@H](CC(=O)N[C@@H](Cc2coc3ccccc23)B(O)O)O[C@@H]2OC3(C)CC[C@H]4[C@H](C)CC[C@@H]1[C@@]24OO3` the growth was 26%. Compound `O=C(/C=C/c1ccco1)c1nc2ccccc2n1Cc1ccc(F)cc1` has a growth of 77.7%. `COC(=O)C[C@](O)(CCC(C)C)C(=O)O[C@H]1C(OC)=C[C@@]23CCCN2CCc2cc4c(cc2[C@@H]13)OCO4` was tested, and the growth was -28.3% (active). `C[C@H]1[C@H](OC(=O)CCC(=O)N(CCCc2cn(-c3ccc(C#N)cc3)nn2)CCNc2ccnc3cc(Cl)ccc23)O[C@@H]2OC3(C)CC[C@H]4[C@H](C)CC[C@@H]1[C@@]24OO3` was tested, and the growth was 69.8%.

Each compound was assayed on U251 CNS in the same assay as above. Conditions: 10 µM.
With `COc1cc2cc(C(=O)N3C[C@@H](CCl)c4c3cc(OC(=O)N3CCN(C)[C@@H]5CSSC[C@H]53)c3ccccc43)[nH]c2c(OC)c1OC` the growth was -14.6% (active). `CC1=C(CCC=O)C2=C(C)C3(CC3)[C@@](C)(O)C(=O)C2=C1` was tested, and the growth was -99.6% (active). `COC(=O)C[C@](O)(CCC(C)C)C(=O)O[C@@H]1C(OC)=C[C@]23CCCN2CCc2cc4c(cc2[C@H]13)OCO4` was tested, and the growth was -27.3% (active). In the case of `O=C(/C=C/c1ccc(Cl)cc1)c1nc2ccccc2n1Cc1ccc(F)cc1`, the growth is reported as -62.8% (active). For `CC[C@]12C=CCN3CC[C@@]4(c5ccc(OC)cc5N(C)[C@H]4[C@@](O)(C(=O)OC)[C@@H]1OC(=O)CCC[P+](C1CCCCC1)(C1CCCCC1)C1CCCCC1)[C@@H]32`, the growth was -82.5% (active). With `CC1=C2C(=C[C@@](C)(COP(=O)(Oc3ccccc3)Oc3ccccc3)[C@@H]2O)C(=O)[C@@](C)(O)C12CC2` the growth was -43.4% (active). Work on `CC(=O)Oc1ccccc1C(=O)NC([Se])=NC1CCCCC1` yielded a growth of 24.2%. Compound `CCOP(=O)(CC(F)(F)C(F)(F)F)OCC` has a growth of 73.7%. `CC(C)C[C@H](NC(=O)CNC(=O)C[C@H]1O[C@@H]2OC3(C)CC[C@H]4[C@H](C)CC[C@@H]([C@H]1C)[C@@]24OO3)B(O)O` showed a growth of 13.7%. Work on `C[C@H]1[C@@H](Oc2ccc(-c3cn(-c4ccnc5cc(Cl)ccc45)nn3)cc2)O[C@@H]2OC3(C)CC[C@H]4[C@H](C)CC[C@@H]1[C@@]24OO3` yielded a growth of 39.1%. In the case of `C[C@H]1[C@H](OC(=O)CCC(=O)N(CCCc2cn(-c3ccc([N+](=O)[O-])cc3)nn2)CCNc2ccnc3cc(Cl)ccc23)O[C@@H]2OC3(C)CC[C@H]4[C@H](C)CC[C@@H]1[C@@]24OO3`, the growth is reported as 55.9%. `COc1cc2cc(C(=O)N3C[C@@H](CCl)c4c3cc(OC(=O)N3CCN(C)[C@@H]5CSSC[C@@H]53)c3ccccc43)[nH]c2c(OC)c1OC` was tested, and the growth was 7.22% (active). `COc1cc2cc(C(=O)N3C[C@@H](CCl)c4c3cc(OC(=O)N3CCN(C(=O)CCC(=O)N5CCN(C)CC5)[C@@H]5CSSC[C@@H]53)c3ccccc43)[nH]c2c(OC)c1OC` was tested, and the growth was -71.2% (active). `COC(=O)c1ccc(-n2cc(CCCN(CCNc3ccnc4cc(Cl)ccc34)C(=O)CCC(=O)O[C@@H]3O[C@@H]4OC5(C)CC[C@H]6[C@H](C)CC[C@@H]([C@H]3C)[C@@]46OO5)nn2)cc1` gave a growth of 53.3%. `O=C([Se]C1C=CCCC1)c1ccc(C(=O)[Se]C2C=CCCC2)s1` (stereo not drawn) was tested, and the growth was -88% (active). `O=C(/C=C/c1cccc(Br)c1)c1nc2ccccc2n1Cc1ccc(F)cc1` was tested, and the growth was -9.29% (active). For `CC[C@]12C=CCN3CC[C@@]4(c5ccc(OC)cc5N(C)[C@H]4[C@@](O)(C(=O)OC)[C@@H]1OC(=O)CCC[P+](c1ccc(C)cc1)(c1ccc(C)cc1)c1ccc(C)cc1)[C@@H]32`, the growth was -91.2% (active). `O=C(NC([Se])=NC1CCCCC1)c1ccccc1` showed a growth of 49.2%. In the case of `O=C(/C=C/c1ccc(F)cc1)c1nc2ccccc2n1Cc1ccc(F)cc1`, the growth is reported as -56.3% (active). For `O=C(/C=C/c1ccccc1)c1nc2ccccc2n1Cc1ccc(Br)cc1`, the growth was -92.9% (active). With `C=CC[Se]C(=O)c1cncc(C(=O)[Se]CC=C)c1` the growth was -72.9% (active). `COc1ccc(OC)c(/C=C/C(=O)c2nc3ccccc3n2Cc2ccc(F)cc2)c1` was tested, and the growth was -74% (active). With `O=C(/C=C/c1ccc(F)cc1)c1nc2ccccc2n1Cc1ccc(Br)cc1` the growth was -91.8% (active). For `CC[C@]12C=CCN3CC[C@@]4(c5ccc(OC)cc5N(C)[C@H]4[C@@](O)(C(=O)OC)[C@@H]1OC(=O)CCCC[P+](c1ccc(C)cc1)(c1ccc(C)cc1)c1ccc(C)cc1)[C@@H]32`, the growth was -93.6% (active). In the case of `CC(C)N=C([Se])NC(=O)c1cccs1`, the growth is reported as 12.2%. With `CC1=C(CCC=NNC(N)=O)C2=C(C)C3(CC3)[C@@](C)(O)C(=O)C2=C1` the growth was -77.4% (active). With `Cc1ccc2[nH]c(=S)n(-c3ccc(F)cc3)c(=O)c2c1` the growth was 102%. `C#CC[Se]C(=O)c1ccc2n[se]nc2c1` gave a growth of 73.2%. `CC1=C(COCCOC(=O)c2ccc(S(=O)(=O)F)cc2)C2=C(C)C3(CC3)[C@@](C)(O)C(=O)C2=C1` was tested, and the growth was 4.59% (active). For `CC12CCC3(CCC(=O)NCCCNc4ccnc5cc(Cl)ccc45)[C@@](C)(OO[C@]3(C)O1)O2`, the growth was -28.8% (active). In the case of `O=C(/C=C/c1ccc(Br)cc1)c1nc2ccccc2n1Cc1ccc(Br)cc1`, the growth is reported as -86.3% (active). Compound `COC(=O)CCn1c(-c2ccc(-n3cc(-c4ccc(O[C@H]5O[C@@H]6OC7(C)CC[C@H]8[C@H](C)CC[C@@H]([C@H]5C)[C@@]68OO7)cc4)nn3)cc2)nc2ccccc21` has a growth of 32.5%. `CC1=C(C=O)C2=C(C)C3(CC3)[C@@](C)(O)C(=O)C2=C1` was tested, and the growth was -43.9% (active). In the case of `N#C[Se]CC(=O)Nc1cccc(C(F)(F)F)c1`, the growth is reported as -48.4% (active). For `CCC[Se]C(=O)c1ccc(C(=O)[Se]CCC)s1`, the growth was -60.4% (active). With `C[C@H]1[C@@H](CC(=O)N[C@@H](Cc2coc3ccccc23)B(O)O)O[C@@H]2OC3(C)CC[C@H]4[C@H](C)CC[C@@H]1[C@@]24OO3` the growth was -14.3% (active). With `O=C(/C=C/c1ccco1)c1nc2ccccc2n1Cc1ccc(F)cc1` the growth was 40.9%. With `COC(=O)C[C@](O)(CCC(C)C)C(=O)O[C@H]1C(OC)=C[C@@]23CCCN2CCc2cc4c(cc2[C@@H]13)OCO4` the growth was -25.2% (active). Compound `C[C@H]1[C@H](OC(=O)CCC(=O)N(CCCc2cn(-c3ccc(C#N)cc3)nn2)CCNc2ccnc3cc(Cl)ccc23)O[C@@H]2OC3(C)CC[C@H]4[C@H](C)CC[C@@H]1[C@@]24OO3` has a growth of 51.9%.
